VCAM1 TNFa inh = reduces TNF alpha induced VCAM1 expression in HUVEC | AID 802 | hit rate 0.48% among 95,000 | HUVEC TNFa-induced VCAM-1 immunofluorescence, high-content imaging | inhibition, % at 2 µM;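 active = inhibition above the batch mean plus 3 SD, with images confirmed as a hit by eye, cut at about 37% in these data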;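 note: 0% = TNF-stimulated DMSO wells and 100% = unstimulated control wells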
NFkB transloc inh = blocks IL-1B driven NFkB nuclear translocation in HUVEC cells; HUVEC IL-1B NFkB p65 nuclear translocation imaging; inhibition, % at 2 µM; hit rate 0.43% among 94,000; AID 796;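 active = inhibition above about 30% together with a positive call from visual inspection of the well image, limit read from the data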;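 note: nuclear over cytoplasmic p65 intensity ratio measured by imaging; 0% = IL-1B stimulated DMSO wells and 100% = unstimulated DMSO wells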
TNFa cytotox = HUVEC cytotoxicity counter-screen, TNF alpha stimulated; HUVEC TNFalpha-stimulated, Hoechst cell count, imaging; cell count reduction, % at 2 µM; hit rate 0.17% among 93,000; AID 848;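 active = cell count reduction exceeding the screen mean by over 5 SD, scaled to untreated wells per plate, cut at about 78% in these data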;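 note: cells counted after 24 h of TNF alpha exposure following the 1 h pretreatment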
E-sel TNF inh = blocks E-selectin expression induced by TNF alpha; HUVEC TNFa-induced E-selectin immunofluorescence, high content; inhibition, % at 2 µM; hit rate 0.71% among 120,000; AID 1246;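 active = inhibition above the batch mean plus 3 SD, and confirmed as a hit on visual image review, cut at about 43% in these data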;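 note: 0% = TNF-stimulated DMSO wells and 100% = unstimulated control wells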
HUVEC tox IL1B = HUVEC cytotoxicity counter-screen, IL-1B stimulated | hit rate 0.41% among 94,000 | HUVEC cell count loss, Hoechst imaging | cell count reduction, % at 2 µM;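 active = cell count reduction more than 3 SD above the screen-wide mean, cut at about 70% in these data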;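 note: normalized per plate to untreated control cells as the no-loss baseline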
NFkB transloc pot = enhances IL-1B driven NFkB nuclear translocation. HUVEC IL-1B NFkB p65 nuclear translocation imaging. hit rate 0.3% among 94,000. activation, % at 2 µM. AID 819;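 active = activation above 40%, about the mean plus 3 SD, also judged a hit on visual image review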;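 note: percent activation is computed from the nuclear over cytoplasmic p65 intensity ratio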
The depositor's hits bear a star; u = inconclusive; x = not tested or not shown. Most compounds without a hit are left out; they make up all but 1.7% or so of the library.

SMILES | VCAM1 TNFa inh | NFkB transloc inh | TNFa cytotox | E-sel TNF inh | HUVEC tox IL1B | NFkB transloc pot
CCn1c(C(=O)NCc2cccnc2)cc2sc(Cl)cc21 | -2.7 | -10.9 | -19.8 | -4.4 | 1.6 | 10.9
COc1cc(CCN2C(=O)c3cccc4cccc(c34)C2=O)c(S(=O)(=O)N2CCC(C)CC2)cc1OC | x | x | x | -9.2 | x | x
O=C(Cn1cc(C(=O)C(F)(F)F)c2cc(Br)ccc21)N1CCOCC1 | x | x | x | 61.5* | x | x
C/C(=N/NC(=O)c1ccco1)c1cccnc1 | x | x | x | -18.8 | x | x
COc1ccc2[nH]cc(CCN=C3SCC(=O)N3C)c2c1 | 15.4 | -11.1 | -22.8 | x | 10.8 | 11.1
CS(=O)(=O)Nc1ccc(C(=O)N2CCN(c3ccccc3F)CC2)cc1 | 27.5 | -2.5 | -13.4 | 10.2 | 41.3 | 2.5
CCOc1cc(N2CCOCC2)c(OCC)cc1NC(=O)CSc1cccc[n+]1[O-] | -1.3 | -69.6 | 10.5 | 6.5 | -12.8 | 69.6*
O=c1[nH][nH]cc1C=Nc1ccc(Cl)cc1 | x | x | x | 97.2* | x | x
O=C(c1cccs1)N(C(=O)c1cccs1)c1ccc(Br)cn1 | 16.3 | -19.8 | -10.6 | 44.6* | -19.6 | 19.8
O=C(CCCSc1nc2ccccc2[nH]1)Nc1nnc(C2CC2)s1 | x | x | x | -8.4 | x | x
O=C(N/N=C/c1ccncc1)c1ccccc1 | 62.2* | 0.8 | 56.5 | -2.9 | 2.4 | -0.8
O=C(N/N=C/c1ccncc1)/C(=C/c1ccccc1)NC(=O)c1ccccc1 | 7.9 | 2.6 | -6.7 | -38.6 | -15.6 | -2.6
CCc1[nH]nc2c1C(c1cccnc1)C(C#N)=C(N)O2 (stereo unspecified) | 11.5 | -43.3 | -2.6 | 9.3 | -115.4 | 43.3*
COc1ccc2c(c1)CCc1c(C(=O)N3CC4(C)CC3CC(C)(C)C4)noc1-2 (stereo unspecified) | 90.6* | -5.8 | 8.1 | 17.0 | -58.2 | 5.8
COCCCNC(CC(=O)Nc1ccccc1C(=O)OC)C(=O)O (stereo unspecified) | -11.3 | -5.2 | 7.0 | 59.8* | 26.5 | 5.2
O=C(Nc1ccc2snnc2c1)Nc1cccc2ccccc12 | -26.9 | 28.1 | -13.0 | -4.2 | 87.4* | -28.1
O=Cc1s/c(=N\S(=O)(=O)c2ccccc2)n(CCCCl)c1Cl | x | x | x | 72.3* | x | x
C[C@@H]1NC(=O)c2cc([N+](=O)[O-])cc(I)c2OCC[C@@H](C(=O)NC(CC(=O)O)C(N)=O)NC(=O)[C@H](CC(N)=O)NC1=O (stereo partly specified) | x | x | x | -30.6 | x | x
N#CCCN(C(=O)COC(=O)c1ccc(CNS(=O)(=O)c2ccc(F)c(Cl)c2)cc1)c1ccc(F)cc1 | x | x | x | -4.8 | x | x
N#CC1=C(N)C(C#N)(C#N)[C@H](c2ccncc2)[C@H]2CN(C(=O)OCc3ccccc3)CC=C12 | x | x | x | 96.3* | x | x
O=C(OCn1ncc(Cl)c(Cl)c1=O)c1cccc(C(F)(F)F)c1 | 24.1 | 26.2 | -5.4 | 71.4* | -28.4 | -26.2
Clc1ccc(CNc2ccc3nnc(-c4ccccc4)n3n2)cc1 | x | x | x | 76.1* | x | x
CN1C(=O)CSC1=NC12CC3CC(CC(C3)C1)C2 | 26.5 | -40.0 | -11.8 | -13.9 | 2.8 | 40.0*
O=C1CC(c2cc(Br)ccc2F)c2cc3c(cc2N1)CCC3 (stereo unspecified) | 82.5* | 6.3 | x | -5.4 | 29.9 | -8.8
CCCC(C)C(=O)NCc1ccccc1OC (stereo unspecified) | -3.5 | -123.2 | -6.0 | -13.1 | 0.0 | 123.2*
SMILES | VCAM1 TNFa inh | NFkB transloc inh | TNFa cytotox | E-sel TNF inh | HUVEC tox IL1B | NFkB transloc pot
CCCc1[nH]nc2c1C(c1cccnc1)C(C#N)=C(N)O2 (stereo unspecified) | 86.9* | 2.5 | 82.4* | x | -30.1 | -2.5
CCCn1c(SCC(=O)c2cc(C)c(C)cc2C)n[nH]c1=O | -6.7 | 2.2 | 13.9 | -0.5 | -7.2 | -2.1
CC(=O)NCCc1nc2ccccc2[nH]1 | 8.3 | 6.3 | -10.9 | x | 3.6 | -6.3
N=c1c2c(-c3ccccc3)c(-c3ccccc3)n(Cc3ccco3)c2ncn1Cc1ccco1 | x | x | x | -45.2 | x | x
CCCCS(=O)(=O)/C=C\C1C2C=CC(C2)C1S(=O)(=O)CCCC (stereo unspecified) | 17.4 | -3.5 | 49.0 | -18.1 | 5.0 | 3.5
O=C(CN1C2=NCCCN2c2ccccc21)c1ccc(Cl)cc1Cl | x | x | x | 5.0 | x | x
COc1ccc(N2CCN(C(CNC(=O)C(=O)NCc3cccs3)c3ccco3)CC2)cc1 (stereo unspecified) | x | x | x | -39.7 | x | x
COc1ccc2[nH]c(C)c(CCNC(=S)Nc3cc(C)cc(C)c3)c2c1 | x | x | x | -10.4 | x | x
CC(C)OC(=O)CSc1nnc(-c2ccccc2)n1N | 7.0 | 4.8 | -9.7 | 4.8 | -13.1 | -4.8
CCOC(=O)c1cnn(-c2nc3c(C)cccc3s2)c1C | 91.5* | -14.6 | 89.5* | -29.8 | -5.8 | 14.6
COc1ccc(CC(=O)NC(C)c2nnc(SCCOc3ccc(OC)cc3)n2C)cc1 (stereo unspecified) | 8.2 | u | 83.4* | 9.6 | 23.8 | -63.6
CN(C)C(=O)C1(c2ccccc2)CCN(S(=O)(=O)c2ccccc2)CC1 | 16.8 | -26.0 | -13.0 | -28.7 | 90.2* | 26.0
COC(=O)c1ccc(COc2ccc(/C=N/O)cc2)o1 | x | x | x | -0.6 | x | x
Fc1cccc(F)c1CSc1nc2ccccc2[nH]1 | -9.4 | -8.7 | -30.1 | 74.8* | -12.0 | 8.7
Cn1c(=O)oc2cc(S(=O)(=O)N3CCN(Cc4ccc5c(c4)OCO5)CC3)ccc21 | 1.2 | 11.4 | -19.6 | x | 87.4* | -11.4
Cc1ccc(-n2nc3ccc(NC(=O)c4ccc5c(c4)OCO5)cc3n2)cc1 | 22.2 | -8.7 | -0.7 | 13.4 | -9.9 | 8.7
Fc1ccccc1CSc1nnc(-c2ccccc2)o1 | 19.4 | -13.5 | -4.1 | -1.3 | 91.6* | 13.5
CCOC(=O)c1c(-c2ccc(C)cc2)csc1NC(=O)CCSc1nnc2ccccn12 | x | x | x | 7.1 | x | x
O=C(Nc1ccc2oc(-c3cccnc3)nc2c1)c1ccco1 | 16.9 | -9.9 | 5.1 | 6.6 | -7.6 | 9.9
CN(CCc1cnn(C)c1)Cc1cn[nH]c1-c1ccc(-c2ccccc2)cc1 | x | x | x | -12.4 | x | x
Cc1cc(C(=O)CN2C(=O)NC(c3ccccc3)(c3ccccc3)C2=O)c(C)n1Cc1ccco1 | 0.2 | 1.2 | 4.8 | 74.5* | -6.5 | -1.2
Cc1[nH]c2ccccc2c1C(=O)C(=O)NCCOc1ccccc1 | x | x | x | -3.1 | x | x
CC1CCc2c(nc3ncnn3c2NCCc2ccccc2F)C1 (stereo unspecified) | x | x | x | -4.9 | x | x
O=C(c1ccccc1F)N1CCN(c2ccccc2F)CC1 | x | x | x | 90.8* | x | x
N=C(N)SCc1nc2ccccc2c(=O)n1-c1ccccc1 | x | x | x | 61.0* | x | x
O=C(CCC1CCCCC1)Nc1c2c(nn1-c1ccc(F)cc1)CS(=O)C2 (stereo unspecified) | -2.2 | 4.9 | -5.5 | x | 75.9* | -4.9
COc1ccccc1N1CCN(C(=O)c2cc(-c3ccc(Cl)cc3)on2)CC1 | -14.2 | 44.3* | 6.4 | x | 14.2 | -44.3
Cc1cc(C(=O)CN2C(=O)NC(C)(c3cccc(Br)c3)C2=O)c(C)n1Cc1ccco1 (stereo unspecified) | 4.1 | 10.1 | -41.8 | x | -10.2 | -10.1
Cc1cc(C)n(CC(O)CN2c3ccccc3Sc3ccccc32)n1 (stereo unspecified) | 12.0 | 8.4 | 18.7 | x | -4.3 | -8.4

Bioassay records from PubChem BioAssay.
